Data published in ChEMBL document CHEMBL3988442, “University of Dundee, Small-Polar-MMV Screening Library” (2021).
About 13,000 (27%) of roughly 48,000 compounds showed an effect of 50% or more. Some of the results follow.

Tested on: Wolbachia pipientis
Experiment: Anti-Wolbachia Cell-Based Screen
Assay type: functional
Set-up: scale not given: in the data most compounds retested in dose-response had high values
Conditions: 5 µM

Structure (SMILES)	Percent Effect [%]
Cn1ccnc1SCCNC(=O)c1c[nH]nc1C1CCCCC1	-10.23
CCc1cc(N2CCN(c3ccc(Cl)cn3)CC2)n2nccc2n1	4.069
Fc1ccc(N2CCCN(c3ccc(Cn4ccnc4)cn3)CC2)cc1	119.2
Cc1ccccc1C1CCN(CCNC(=O)CS(C)(=O)=O)C1 (stereo unspecified)	-1.802
CN(CCOCC1CC1)C(=O)Cn1cccc(C(F)(F)F)c1=O	10.84
Cc1ccc(-c2c[nH]c([C@@H]3COCCN3Cc3ncc[nH]3)n2)cc1	0.7932
COCCN1CCOCC2(CCN(c3cnccn3)CC2)C1.O=C(O)C(F)(F)F	-15.76
CC(Oc1ccc(F)cc1)C(=O)N(CC(N)=O)C1CCCC1 (stereo unspecified)	-8.353
CN1CCCC(c2cccc(CCC(=O)NCc3ccccn3)n2)C1 (stereo unspecified)	93.1
COc1ccc(CNC[C@H]2Cn3ccnc3CO2)cn1	-7.877
CS(=O)(=O)Cc1cccc(C(=O)N2CCCC(n3cccn3)C2)c1 (stereo unspecified)	7.401
Cn1ncc2c(=O)[nH]c(CN3CCCC3c3cccs3)nc21 (stereo unspecified)	-2.053
Cc1[nH]c2ccc(CNC3CCN(Cc4ccccn4)CC3)cc2c1C	-2.213
CC(C)c1nc(CN(C)C2CCN(Cc3nc(C4CC4)no3)C2)no1 (stereo unspecified)	-21.22
COc1nccnc1N1CCN(Cc2cccc(F)c2)C(=O)C1	-1.411
COCCN(CCOC)Cc1c(C)nc2ccccc2c1O	87.45
CCOc1ccc(C2CC(=O)NCc3nc(N)sc32)cc1CO (stereo unspecified)	4.923
CN1CCC(n2nc(Cc3cccc(Cl)c3)nc2Cn2cnnn2)CC1	20.47
COc1cccc(-c2n[nH]cc2C(=O)NC(C)c2nc(C(C)C)no2)c1 (stereo unspecified)	-2.83
CC(Cc1ccco1)NC(=O)Nc1ccc(S(C)(=O)=O)nc1 (stereo unspecified)	-6.327
Cc1cnn(CC2CN(CC(=O)N3CCc4ccccc43)CCO2)c1 (stereo unspecified)	-2.09
Cc1ccc(C(=O)NS(=O)(=O)c2cc(Cl)ccc2Cl)c(=O)[nH]1	0.2464
CC(C(=O)N1CCCN(c2ccc(C#N)cc2)CC1)n1cccn1 (stereo unspecified)	143.8
O=C(c1ccnc(N2CCOC(c3ccc(Cl)cc3)C2)c1)N1CCCC1 (stereo unspecified)	5.063
CCOc1ccc(C#N)cc1NC(=O)N1CCOC(C(N)=O)C1 (stereo unspecified)	8.32
COc1ccccc1N1CCN(C(=O)CCn2nnnc2C)CC1(C)C	3.802

Structure (SMILES)	Percent Effect [%]
CN1CC2(COCCN(c3ncccn3)C2)OCC1=O (stereo unspecified)	-2.048
Cc1ncsc1CN1CCC2(CC1)CC(=O)N(Cc1ccc(Cl)cc1)C2	-0.4744
O=C(NCc1ccccn1)NCC(O)c1ccccc1C(F)(F)F (stereo unspecified)	-3.765
CCOc1ccc(CC(=O)N2C[C@H](C3CC3)[C@@H](N)C2)cc1	13.07
COCCc1noc(Cn2ccc3ncccc3c2=O)n1	-12.09
CC(Oc1cc(Cl)cc(Cl)c1)C(=O)NCCS(N)(=O)=O (stereo unspecified)	112.6
O=C(NCC1CCOC1)c1cc(-c2ccc(F)cc2)[nH]n1 (stereo unspecified)	-3.417
O=C(Cc1ccsc1)N1CCCC(c2cc(C(F)F)n3ncnc3n2)C1 (stereo unspecified)	112.3
O=C(Cc1ccccc1F)NCCN1CCOCC1	3.995
CCn1nc(C)cc1C(=O)NCc1noc(C(C)(C)C)n1	104.1
CC(=O)N(Cc1noc(C)n1)C1CCN(Cc2cc(C)on2)C1 (stereo unspecified)	0.668
CN(CCN1CCCCC1=O)Cc1cc2cc3c(cc2[nH]c1=O)OCO3	9.765
CNC(=O)c1cn2cc(-c3ccccc3Cl)n(CC=C(C)C)c(=O)c2n1	16.22
N#Cc1cccc(Oc2ccc(CN3CCCC3)cc2Cl)n1	1.122
CC(=O)Nc1nc(C2CCN(C(=O)c3cncs3)CC2)cs1	107.2
CC(C)N(CCNC(=O)c1ccc(S(=O)(=O)NC2CC2)cc1)C(C)C	-4.232
Cc1occc1C(=O)N1CCCC(c2nncn2C)C1 (stereo unspecified)	118
O=C(O)C(F)(F)F.O=C1COC2(CCN(Cc3cccs3)CC2)CN1c1ccccc1	-12.07
O=c1n(Cc2ccccc2F)nc2ncccn12	224.5
Cc1ncc(-c2nc3cc(S(=O)(=O)N4CCCC4)ccc3n2C)cn1	-2.365
Fc1cccc(-c2nc(CN3CCOC(Cn4cccn4)C3)co2)c1 (stereo unspecified)	1.83
CNC(=O)c1ccc(CN(C)C(=O)Nc2nnc(C(C)C)s2)cc1	109.8
CC(=O)NCc1nccnc1C1CCN(C(=O)c2cc[nH]n2)CC1	109
Cc1nc2c(c(=O)n1C)CCN(C(=O)CCc1ccccc1O)CC2	-32.69
CCC(C)NC(=O)c1ccc(CNC(=O)CC(C)(C)C)cc1 (stereo unspecified)	3.529
CC(C)(O)c1cc(CC2(NCC3CCCCC3)COC2)no1	-2.979

Structure (SMILES)	Percent Effect [%]
CCn1cc2c(n1)CN(Cc1sccc1C)CC2COCC1CC1.O=C(O)C(F)(F)F (stereo unspecified)	6.988
COc1ccc(C(=O)N2CCN(c3cc(CCN)nc(C)n3)CC2)cc1	-1.227
COc1ncccc1C(=O)NCC(C)Oc1cccnc1 (stereo unspecified)	-11.32
Cc1noc(CCCC(=O)NCC(c2ccco2)N2CCCC2)n1 (stereo unspecified)	1.423
CCS(=O)(=O)c1ccc2oc([C@H]3CCN(Cc4cccnc4)C3)nc2c1	-5.049
O=C(NC1CCN(c2ccc(-c3ccccc3F)nn2)C1)c1ccc[nH]1 (stereo unspecified)	5.245
COCCNC(=O)NC1(c2ccccc2F)CC1	110
COCCCN1CCC(NC(=O)C(C)C)CC1	12.3
O=C(NC1CCOC1)c1cccc(S(=O)(=O)NCCCc2ncc[nH]2)c1 (stereo unspecified)	-8.272
O=C(Nc1nncs1)N1CCCN(C2CCCC2)CC1	-1.803
C=C(C)COc1cccc(CNC(CC)c2ccnn2C)c1 (stereo unspecified)	-16.98
O=C(c1cc(-c2cccs2)on1)N1CCCCC1Cn1cccn1 (stereo unspecified)	91.35
CC(C(=O)N1CCCN(Cc2ccc(C#N)cc2)CC1)n1ccnc1 (stereo unspecified)	-13.4
CS(=O)(=O)c1ccc(CNC(=O)NCc2cc[nH]n2)cc1	1.077
Cc1c(C(=O)N(C)CC(C)O)sc2nc(C(F)(F)F)ccc12 (stereo unspecified)	9.483
Cc1cc(CN(C)CCN(C)c2ccccc2)no1	9.198
Cc1nc(CN2C[C@@H]3COC[C@]3(COCC(=O)N(C)C)C2)cs1.O=C(O)C(F)(F)F	99.96
Cc1nn(C)c(N(C)C)c1CNCc1cccc(Br)c1	-4.706
CS(=O)(=O)c1snnc1C1CCN(Cc2cccnc2)CC1	133.5
COCCNC(=O)c1sc2ccccc2c1C1CCC(CN)CC1.Cl (stereo unspecified)	140.8
Cc1cc(CN2CCN(c3nn4cc(C)nc4s3)CC2)on1	9.459
CCn1c(CN(C)C(=O)c2ccc(OC)nc2)nc2ccccc21	-6.401
Cc1noc(C)c1CCC(=O)N1CCOCC1CC(=O)N1CCCC1 (stereo unspecified)	72.16
CO[C@H]1CCN(Cc2cnn(C)c2)[C@@H]2CN(Cc3cccnc3)C[C@H]12.O=C(O)C(F)(F)F.O=C(O)C(F)(F)F.O=C(O)C(F)(F)F	4.089
COCCN1C[C@@H]2CN(c3cc(OC)ncn3)CCC[C@]2(C(=O)O)C1.O=C(O)C(F)(F)F	-26.02
Cc1nc(CN2C(=O)CCC23CCN(c2ncccn2)CC3)cs1.O=C(O)C(F)(F)F	11.75

Structure (SMILES)	Percent Effect [%]
CC(C)C(Sc1nncn1C1CC1)C(=O)NCc1cccnc1 (stereo unspecified)	102
CC(NC(=O)NCCCN(C)S(C)(=O)=O)c1ccncc1 (stereo unspecified)	10.56
COCCn1cnc(-c2cc(C(=O)NC(C)C)c3ccccn23)c1	-8.086
N#Cc1cnc(NC2CCN(C(=O)C3CCCCC3)CC2)c(Cl)c1	1.1
C/C=C(\C)CN1CCC2(CCC(=O)N2OCc2ccccc2F)CC1	2.227
COc1ccc(CN2CC(=O)N(c3ccc(C)cc3)CC2C)cc1O (stereo unspecified)	-1.266
CNC(=O)C1(c2cnccn2)CCCN1C(=O)c1ccc(F)cc1 (stereo unspecified)	95.13
CC[C@H]1CN(C(=O)c2cnc(CN3CCCC3)s2)CC[C@@]1(C)O	12.41
CC(C)Oc1ncc(C(=O)N2CCC(CC(N)=O)CC2)cc1Cl	-16.32
CN(C)CCN1C(=O)CCC12CCN(C(=O)CC1CC1)CC2	92.35
Cc1c(NC(=O)CN2CCC(Oc3cnccn3)CC2)cnn1C	146
CC(C)(C)OCC1CN(Cc2cccs2)S(=O)(=O)c2cnccc2O1 (stereo unspecified)	118.6
COc1ccc(CN(CCC#N)CCN2CCOCC2)cc1OC	124
CN(C)CC(=O)N1Cc2nc(C(=O)N3CCCN(C)CC3)oc2C1	106
COc1ccc2cc(C3CN(C(=O)C4CCOCC4)CCO3)ccc2c1 (stereo unspecified)	-17.44
COc1ccccc1C(=O)N1CC(=O)N(CC(C)C)CC(O)C1 (stereo unspecified)	116.8
N#Cc1nccnc1N1CCC(OCCCc2ccccc2)C1 (stereo unspecified)	1.367
Cc1cccc(CN2CCCC(c3nccs3)C2)n1 (stereo unspecified)	160.1
Cn1nnnc1SCCNC1CCN(c2ccc3c(c2)OCO3)CC1	-18.49
Cc1nn(C)cc1CN(C)c1nccc(-c2cn(C)nc2C)n1	-19.87
CC(C)CC(=O)N1CC[C@H]2N(C)CC[C@@]2(C(=O)Nc2cccnc2)CC1.O=C(O)C(F)(F)F.O=C(O)C(F)(F)F	92.3
CCS(=O)(=O)CCNC1CCN(c2nc3ccc(Cl)cc3s2)CC1	-46.95
CN1C[C@@H](n2cnc(-c3ccccc3)c2-c2nccn2C)C[C@H]1C(=O)O	-7.865
